# Laboratory results published in the supplement of paper PMC8728848.
# Many of the other results were omitted from the sample, so the strongest signals are more common in it than they were.
# Legend:
# Assay in all cases: glycan array binding signal (z-score within array); higher = stronger binding
# Details in all cases: glycan notation: IUPAC condensed, linker removed
# [1] = target: Fuc(a1-2)Gal(b1-3)GalNAc(b1-3)Gal(a1-4)Gal(b1-4)Glc
# In short: (§1)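 Negative Z-scores can be read as non-binding. The Z-score is calculated within each array and then averaged across arrays of one protein sequence at different concentrations or buffers and across linkers. Arrays, 3228 in all, were curated from the Consortium for Functional Glycomics database and kept only where the protein sequence was available.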
# [2] = target: Fuc(a1-2)Gal(b1-3)[Fuc(a1-4)]GlcNAc
# In short: as §1
# [3] = target: Fuc(a1-2)Gal(b1-4)[Fuc(a1-3)]GlcNAc
# In short: as §1
# [4] = target: Fuc(a1-2)Gal(b1-4)[Fuc(a1-3)]GlcNAc(b1-2)Man(a1-3)[Fuc(a1-2)Gal(b1-4)[Fuc(a1-3)]GlcNAc(b1-2)Man(a1-6)]Man(b1-4)GlcNAc(b1-4)[Fuc(a1-6)]GlcNAc
# In short: as §1
# [5] = target: Fuc(a1-2)Gal(b1-4)[Fuc(a1-3)]GlcNAc(b1-3)Gal(b1-4)[Fuc(a1-3)]GlcNAc
# In short: as §1
# [6] = target: Fuc(a1-2)Gal(b1-4)[Fuc(a1-3)]GlcNAc(b1-3)Gal(b1-4)[Fuc(a1-3)]GlcNAc(b1-3)Gal(b1-4)[Fuc(a1-3)]GlcNAc
# In short: as §1
# [7] = target: Fuc(a1-2)[Gal(a1-3)]Gal(b1-3)GlcNAc
# In short: as §1
# [8] = target: Fuc(a1-2)[Gal(a1-3)]Gal(b1-4)Glc
# In short: as §1
# [9] = target: Fuc(a1-2)[Gal(a1-3)]Gal(b1-4)GlcNAc
# In short: as §1
# [10] = target: Fuc(a1-2)[Gal(a1-3)]Gal(b1-4)GlcNAc(b1-2)Man(a1-3)[Fuc(a1-2)[Gal(a1-3)]Gal(b1-4)GlcNAc(b1-2)Man(a1-6)]Man(b1-4)GlcNAc(b1-4)GlcNAc
# In short: as §1
# [11] = target: Fuc(a1-2)[Gal(a1-3)]Gal(b1-4)[Fuc(a1-3)]GlcNAc
# In short: as §1
# [12] = target: Fuc(a1-2)[GalNAc(a1-3)]Gal(b1-3)GalNAc(b1-3)Gal(a1-4)Gal(b1-4)Glc
# In short: as §1
# [13] = target: Fuc(a1-2)[GalNAc(a1-3)]Gal(b1-4)GlcNAc(b1-2)Man
# In short: as §1
# [14] = target: Fuc(a1-2)[GalNAc(a1-3)]Gal(b1-4)GlcNAc(b1-3)Gal(b1-4)GlcNAc
# In short: as §1
# [15] = target: Fuc(a1-4)GlcNAc
# In short: as §1
# [16] = target: Fuc(b1-3)GlcNAc
# In short: as §1
# [17] = target: Gal(a1-3)Gal(b1-3)GlcNAc(b1-6)GalNAc
# In short: as §1
# [18] = target: Gal(a1-3)Gal(b1-4)Glc
# In short: as §1
# [19] = target: Gal(a1-3)Gal(b1-4)GlcNAc
# In short: as §1
# [20] = target: Gal(a1-3)Gal(b1-4)[Fuc(a1-3)]GlcNAc
# In short: as §1
# [21] = target: Gal(a1-4)Gal(b1-4)GlcNAc(b1-2)Man(a1-3)[Gal(a1-4)Gal(b1-4)GlcNAc(b1-2)Man(a1-6)]Man(b1-4)GlcNAc(b1-4)GlcNAc
# In short: as §1
# [22] = target: Gal(b1-3)[Neu5Ac(b2-6)]GalNAc
# In short: as §1
# [23] = target: Gal(b1-4)Gal
# In short: as §1
# [24] = target: Gal(b1-4)GlcNAc(b1-2)Man(a1-3)Man(b1-4)GlcNAc(b1-4)GlcNAc
# In short: as §1
# [25] = target: Gal(b1-4)GlcNAc(b1-3)Gal(b1-4)GlcNAc(b1-3)Gal(b1-4)GlcNAc(b1-3)Gal(b1-4)GlcNAc(b1-3)Gal(b1-4)GlcNAc(b1-2)Man(a1-3)[Gal(b1-4)GlcNAc(b1-3)Gal(b1-4)GlcNAc(b1-3)Gal(b1-4)GlcNAc(b1-3)Gal(b1-4)GlcNAc(b1-3)Gal(b1-4)GlcNAc(b1-2)Man(a1-6)]Man(b1-4)GlcNAc(b1-4)[Fuc(a1-6)]GlcNAc
# In short: as §1
# [26] = target: Gal(b1-4)GlcNAc(b1-3)[GlcNAc(b1-6)]Gal(b1-4)GlcNAc
# In short: as §1
# [27] = target: Gal(b1-4)GlcNAc(b1-6)GalNAc
# In short: as §1
# [28] = target: GalNAc(b1-3)Gal
# In short: as §1
# [29] = target: GalNAc(b1-6)GalNAc
# In short: as §1
# [30] = target: Glc(a1-6)Glc(a1-6)Glc
# In short: as §1
# [31] = target: GlcNAc(a1-4)Gal(b1-4)GalNAc
# In short: as §1
# [32] = target: GlcNAc(b1-3)Gal(b1-4)GlcNAc(b1-2)Man(a1-3)[GlcNAc(b1-3)Gal(b1-4)GlcNAc(b1-2)Man(a1-6)]Man(b1-4)GlcNAc(b1-4)GlcNAc
# In short: as §1
# [33] = target: GlcNAc(b1-4)Gal(b1-4)GlcNAc
# In short: as §1
# [34] = target: GlcNAc(b1-4)GlcNAc(b1-4)GlcNAc
# In short: as §1
# [35] = target: Kdn(a2-3)Gal(b1-4)GlcNAc
# In short: as §1
# [36] = target: Man(a1-3)[Man(a1-6)]Man(a1-6)[Man(a1-3)]Man
# In short: as §1
# [37] = target: Neu5Ac(a2-3)Gal(b1-3)GalNAc(b1-3)Gal(a1-4)Gal(b1-4)Glc
# In short: as §1
# [38] = target: Neu5Ac(a2-3)Gal(b1-3)GlcNAc6S
# In short: as §1
# [39] = target: Neu5Ac(a2-3)Gal(b1-3)[Neu5Ac(a2-6)]GalNAc
# In short: as §1
# [40] = target: Neu5Ac(a2-3)Gal(b1-4)GlcNAc(b1-2)Man(a1-3)[GlcNAc(b1-4)][Neu5Ac(a2-3)Gal(b1-4)GlcNAc(b1-2)Man(a1-6)]Man(b1-4)GlcNAc(b1-4)GlcNAc
# In short: as §1
# [41] = target: Neu5Ac(a2-3)Gal(b1-4)GlcNAc(b1-3)Gal(b1-4)GlcNAc
# In short: as §1
# [42] = target: Neu5Ac(a2-3)Gal(b1-4)GlcNAc(b1-6)[Gal(b1-3)]GalNAc
# In short: as §1
# [43] = target: Neu5Ac(a2-3)Gal(b1-4)GlcNAc(b1-6)[Neu5Ac(a2-3)Gal(b1-3)]GalNAc
# In short: as §1
# [44] = target: Neu5Ac(a2-3)[GalNAc(b1-4)]Gal(b1-4)Glc
# In short: as §1
# [45] = target: Neu5Ac(a2-3)[Neu5Ac(a2-6)]GalNAc
# In short: as §1
# [46] = target: Neu5Ac(a2-6)Gal(b1-4)GlcNAc(b1-2)[Neu5Ac(a2-6)Gal(b1-4)GlcNAc(b1-4)]Man(a1-3)[GlcNAc(b1-4)][Neu5Ac(a2-6)Gal(b1-4)GlcNAc(b1-4)Man(a1-6)]Man(b1-4)GlcNAc(b1-4)GlcNAc
# In short: as §1
# [47] = target: Neu5Ac(a2-6)Gal(b1-4)GlcNAc(b1-6)GalNAc
# In short: as §1
# [48] = target: Neu5Gc(a2-8)Neu5Ac(a2-3)Gal(b1-4)GlcNAc
# In short: as §1
binder,measurement,setting,value
PLU (Photorhabdus luminiscence) (protein) HHHHHHENLYFQSSIVFASIDPRSNPLQTSSQNYVDIPGLKLDVSKYSNSPCLTALITLNIPTPYASGNNFPGGNFAIVTDQGEQLAYGGFTYSSKIPENSGRMPFTLVARYSLASNVSTIKAQWSNIRGSTVHIDSYASISAVIQCNQLV,glycan array binding signal (z-score),[1],-0.183
same,glycan array binding signal (z-score),[2],5.25
same,glycan array binding signal (z-score),[3],3.55
same,glycan array binding signal (z-score),[4],0.621
same,glycan array binding signal (z-score),[5],3.58
same,glycan array binding signal (z-score),[6],5.21
same,glycan array binding signal (z-score),[7],4.43
same,glycan array binding signal (z-score),[8],3.43
same,glycan array binding signal (z-score),[9],3.83
same,glycan array binding signal (z-score),[10],3.78
same,glycan array binding signal (z-score),[11],5.59
same,glycan array binding signal (z-score),[12],-0.33
same,glycan array binding signal (z-score),[13],3.66
same,glycan array binding signal (z-score),[14],11.7
same,glycan array binding signal (z-score),[15],0.546
same,glycan array binding signal (z-score),[16],-0.329
same,glycan array binding signal (z-score),[17],-0.253
same,glycan array binding signal (z-score),[18],-0.284
same,glycan array binding signal (z-score),[19],-0.298
same,glycan array binding signal (z-score),[20],-0.21
same,glycan array binding signal (z-score),[21],-0.137
same,glycan array binding signal (z-score),[22],-0.298
same,glycan array binding signal (z-score),[23],-0.25
same,glycan array binding signal (z-score),[24],-0.227
same,glycan array binding signal (z-score),[25],-0.211
same,glycan array binding signal (z-score),[26],-0.329
same,glycan array binding signal (z-score),[27],-0.243
same,glycan array binding signal (z-score),[28],-0.24
same,glycan array binding signal (z-score),[29],-0.216
same,glycan array binding signal (z-score),[30],-0.299
same,glycan array binding signal (z-score),[31],-0.301
same,glycan array binding signal (z-score),[32],-0.212
same,glycan array binding signal (z-score),[33],-0.134
same,glycan array binding signal (z-score),[34],-0.336
same,glycan array binding signal (z-score),[35],-0.224
same,glycan array binding signal (z-score),[36],-0.093
same,glycan array binding signal (z-score),[37],-0.254
same,glycan array binding signal (z-score),[38],-0.277
same,glycan array binding signal (z-score),[39],-0.203
same,glycan array binding signal (z-score),[40],-0.251
same,glycan array binding signal (z-score),[41],-0.256
same,glycan array binding signal (z-score),[42],-0.144
same,glycan array binding signal (z-score),[43],-0.34
same,glycan array binding signal (z-score),[44],-0.324
same,glycan array binding signal (z-score),[45],-0.281
same,glycan array binding signal (z-score),[46],-0.267
same,glycan array binding signal (z-score),[47],-0.292
same,glycan array binding signal (z-score),[48],-0.285
